The results in this text go back to PubChem BioAssay.

A short description of assay [1]: growth inhibition of DIPG glioma cells, dose response, cell-based, SU-DIPG-XVII, MIPE5.0, CellTiter-Glo, qHTS (AID 1347060; cut-off not given, nearly all actives have AC50 up to about 26 µM;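 for AC50: cells exposed to compound for 48 hours before viability readout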). Particulars: SU-DIPG-XVII viability, CellTiter-Glo ATP luminescence. In general terms: In ATP-based viability assays light output follows the ATP content of the culture.
The nature of assay [2]: growth inhibition of DIPG glioma cells, dose response, cell-based, JHH-DIPG-1, MIPE4.0, CellTiter-Glo, qHTS (AID 1347062; cut-off not given, nearly all actives have AC50 up to about 27 µM;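 for AC50: cells exposed to compound for two days before readout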). The following applies: JHH-DIPG-1 viability, CellTiter-Glo ATP luminescence.
Assay [3] can be described thus: growth inhibition of DIPG glioma cells, dose response, cell-based, SU-DIPG-XIII, MIPE5.0, CellTiter-Glo, qHTS (AID 1347064; cut-off not given, nearly all actives have AC50 up to about 23 µM;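 for AC50: cells exposed to compound for 48 hours before the viability read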). Particulars: SU-DIPG-XIII viability, CellTiter-Glo ATP luminescence.
Assay [4] can be described thus: viability loss in pontine glioma line – cell-based, SU-DIPG-XXV, MIPE5.0, CellTiter-Glo, qHTS, dose response (AID 1347065; cut-off not given, nearly all actives have AC50 up to about 26 µM;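 note: cells exposed to compound for 48 hours before ATP readout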). Particulars: CellTiter-Glo ATP luminescence.
A short description of assay [5]: SU-DIPG-VI glioma cell viability, MIPE4.0 library, CellTiter-Glo luminescence, qHTS (AID 1347066; cut-off not given, nearly all actives have AC50 up to about 30 µM;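 note: cells exposed to compound for 48 hours before readout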). The following applies: CellTiter-Glo ATP luminescence.
Assay [6] can be described thus: SU-DIPG-XXV glioma cell viability, MIPE5.0 library, qHTS (AID 1347068; cut-off not given, nearly all actives have IC50 up to about 30 µM;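 for IC50: cells exposed to compound for 48 hours before viability readout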). Background: In qHTS, concentration-response curves come from the screen itself.
Assay [7] in a line: JHH-DIPG-1 glioma cell viability, MIPE5.0 library, CellTiter-Glo luminescence, qHTS (AID 1347067; cut-off not given, nearly all actives have AC50 up to about 26 µM;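 note: cells exposed to compound for 48 hours before readout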). The following applies: JHH-DIPG-1 glioma viability, CellTiter-Glo ATP luminescence.
A short description of assay [8]: sensitizers of A549 cells to miR-34 induction, primary screen, imaging, A549 dox-inducible miR-34, nuclei and caspase counts (AID 1347080;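 active = compounds whose cell count with miR-34 switched on is under 0.7 times the count with it off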). Particulars: A549 miR-34 inducible, Hoechst nuclei count, 48 h.
A short description of assay [9]: modifiers of HSF1 nuclear foci, imaging, Selleck Cancer Library (AID 1347162; in the data active = plate-normalised HSF1 focus index below about 0.46). The following applies: human cells, at 10 µM; SSMD: measured here: HSF1 foci SSMD mean; cell count: measured here: cell number; plate-normalised HSF1 focus index: stronger effect = lower value.
Assay [10] in a line: survival rescue of mitochondrial mutant cells in low glucose, primary screen, MELAS cybrids, Rieske KO mouse fibroblasts, CellTiter-Glo (AID 1508586;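 active = mean z-score across replicates of 1.96 or higher in either the MELAS or the Rieske mutant cell line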;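 note: z relative to plate mean and SD of compound and empty wells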).
Assay [11] is described as follows: ovarian cancer cell viability with rucaparib, profiling panel, oncology-focused library, rucaparib conditional (AID 1508598). The following applies: patient-derived ovarian cancer cells, CellTiter-Glo viability, 144 h, stronger effect = lower value.
The mark [12] stands for this setting: stronger effect = lower value, cell number ratio, induced over uninduced.
The mark [13] stands for this setting: measured here: relative caspase fold change +Dox/-Dox.
Where [14] appears, read: measured here: total cells with miR-34 induction, stronger effect = lower value.
Where [15] appears, read: measured here: total cells without miR-34 induction.
Setting [16] is: MELAS cybrid survival, CellTiter-Glo 48 h, stronger effect = higher value.
The mark [17] stands for this setting: Rieske KO mouse fibroblast survival, CellTiter-Glo 72 h.

“And” between values parts separate entries of the source, which are not always exact repeats. Equal values may be shown once. Records with an inconclusive call do not appear. The source made the active and inactive calls.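 Rule for the calls, unless noted: active = normalized viability below 100% at a tested concentration; inactive = the rest.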

As to `COc1ccc(C2=N[C@H](c3ccc(Cl)cc3)[C@H](c3ccc(Cl)cc3)N2C(=O)N2CCNC(=O)C2)c(OC(C)C)c1`, the AC50 is 14.8 µM (active) in assay [1], 23.5 µM (active) in [2], 16.6 µM (active) in assay [3] and 10.5 µM (active) in [4]. For the same compound, the compound was called inactive in assay [5] and in assay [6].
Regarding `CN(C(=O)c1ccc(F)cc1C(F)(F)F)C1CCN(c2nnc(-c3ccnn3C)c3ccccc23)CC1`, the result in assay [1], in [2], in assay [3], in [4], in assay [5] and in assay [7] was inactive. In assay [6], the compound was called inactive.
Turning to `Cc1cnc(Nc2ccc(OCCN3CCCC3)cc2)nc1Nc1cccc(S(=O)(=O)NC(C)(C)C)c1`, the AC50 in assay [1] was 1.05 µM (active); in [3], 5.9 µM (active); in assay [4] it was 3.72 µM (active); in assay [7] it was 5.25 µM (active). The compound was classed as inactive in [2] and in [5]. In addition, the IC50 in assay [6] is 7.42 µM (active). The fold change in assay [8] (setting [12]) is 1.01 (inactive); in assay [8] (setting [13]) it was 1.95. For the same compound, the figures for the cell count in assay [8] (setting [14]), in [8] (setting [15]) and in assay [9] were 2480, 2450 and 6980, respectively. The SSMD in assay [9] was determined as 1.73. For the same compound, the plate-normalised HSF1 focus index in [9] is 1.11 (inactive). The z-score in [10] (setting [16]) was 1.98 (active); in assay [10] (setting [17]), -3.31. In addition, the viability in assay [11] (at 0.000305 µM, OCI-C5x cells, with rucaparib 10 µM, 100% = cells with rucaparib alone) is 104% (inactive); in assay [11] (at 0.000305 µM, OCI-C5x cells, without rucaparib), 124% (inactive); in [11] (at 0.000305 µM, OCI-P5x cells, with rucaparib 20 µM, 100% = cells with rucaparib alone) it was 98.4% (active); in assay [11] (at 0.000305 µM, OCI-P5x cells, without rucaparib), 110% (inactive); in assay [11] (at 0.00122 µM, OCI-C5x cells, with rucaparib 10 µM, 100% = cells with rucaparib alone), 113% (inactive); in [11] (at 0.00122 µM, OCI-C5x cells, without rucaparib) it was 121% (inactive). The viability in assay [11] (at 0.00122 µM, OCI-P5x cells, with rucaparib 20 µM, 100% = cells with rucaparib alone) is 99.3% (active); in assay [11] (at 0.00122 µM, OCI-P5x cells, without rucaparib), 109% (inactive); in [11] (at 0.00488 µM, OCI-C5x cells, with rucaparib 10 µM, 100% = cells with rucaparib alone) it was 112% (inactive); in [11] (at 0.00488 µM, OCI-C5x cells, without rucaparib) it was 125% (inactive); in assay [11] (at 0.00488 µM, OCI-P5x cells, with rucaparib 20 µM, 100% = cells with rucaparib alone) it was 102% (inactive); in [11] (at 0.00488 µM, OCI-P5x cells, without rucaparib) it was 109% (inactive). Moreover, the viability in assay [11] (at 0.0195 µM, OCI-C5x cells, with rucaparib 10 µM, 100% = cells with rucaparib alone) is 107% (inactive); in assay [11] (at 0.0195 µM, OCI-C5x cells, without rucaparib), 121% (inactive); in [11] (at 0.0195 µM, OCI-P5x cells, with rucaparib 20 µM, 100% = cells with rucaparib alone), 95.4% (active); in assay [11] (at 0.0195 µM, OCI-P5x cells, without rucaparib), 112% (inactive); in [11] (at 0.0781 µM, OCI-C5x cells, with rucaparib 10 µM, 100% = cells with rucaparib alone), 106% (inactive); in assay [11] (at 0.0781 µM, OCI-C5x cells, without rucaparib), 122% (inactive). In addition, the viability in assay [11] (at 0.0781 µM, OCI-P5x cells, with rucaparib 20 µM, 100% = cells with rucaparib alone) was 99.2% (active); in assay [11] (at 0.0781 µM, OCI-P5x cells, without rucaparib) it was 105% (inactive); in assay [11] (at 0.313 µM, OCI-C5x cells, with rucaparib 10 µM, 100% = cells with rucaparib alone), 105% (inactive); in [11] (at 0.313 µM, OCI-C5x cells, without rucaparib), 113% (inactive); in [11] (at 0.313 µM, OCI-P5x cells, with rucaparib 20 µM, 100% = cells with rucaparib alone), 81.7% (active); in assay [11] (at 0.313 µM, OCI-P5x cells, without rucaparib), 96.3% (active). Besides, the viability in assay [11] (at 1.25 µM, OCI-C5x cells, with rucaparib 10 µM, 100% = cells with rucaparib alone) is 93.7% (active); in [11] (at 1.25 µM, OCI-C5x cells, without rucaparib), 84.4% (active); in [11] (at 1.25 µM, OCI-P5x cells, with rucaparib 20 µM, 100% = cells with rucaparib alone), 78% (active); in assay [11] (at 1.25 µM, OCI-P5x cells, without rucaparib), 88.7% (active); in assay [11] (at 5 µM, OCI-C5x cells, with rucaparib 10 µM, 100% = cells with rucaparib alone), 2.62% (active); in [11] (at 5 µM, OCI-C5x cells, without rucaparib), 55.3% (active). Moreover, the viability was 1.43% (active) in assay [11] (at 5 µM, OCI-P5x cells, with rucaparib 20 µM, 100% = cells with rucaparib alone) and 2% (active) in assay [11] (at 5 µM, OCI-P5x cells, without rucaparib).
Consider `COc1ccc2c(c1)c(C1=C(c3c[nH]c4ccccc34)C(=O)NC1=O)cn2CCCN(C)C`, for which the AC50 in [1] is 20.9 µM (active); in assay [2], 16.6 µM (active); in [4], 20.9 µM (active); in assay [7], 20.9 µM (active). For the same compound, in assay [6], the half-inhibitory concentration (IC50) is 29.5 µM (active). Further, the fold change is 0.91 (inactive) and 0.965 (inactive) in assay [8] (setting [12]); 0.481 and 1.22 in assay [8] (setting [13]). The cell count in assay [8] (setting [14]) was 4170 and 4590; in assay [8] (setting [15]) it was 4580 and 4760. Besides, the z-score in assay [10] (setting [16]) is -0.592 (inactive); in [10] (setting [17]), -0.0818.
Take `Cc1ccc(CN2CCNCC2)cc1NC(=O)CNc1ccc(F)c(F)c1`: the compound was classed as inactive in assay [1], in assay [2], in [3], in assay [4], in assay [7] and in assay [6].

Usually AC50 stands for the concentration giving half of the maximal activity seen. As a reminder, the IC50 is the concentration that gives 50% inhibition. The viability is a read-out of living cells in per cent, often relative to untreated cells.
